Sampled rows, rich in hits. Any-hit rate of the full collection: about 17%.
DT40 TDP1 CPT – qHTS for Inhibitors of human tyrosyl-DNA phosphodiesterase 1 (TDP1): qHTS in cells in presence of CPT | chicken DT40 Tdp1-/-;hTDP1 cells + 20 nM CPT, ATP luminescence, 48 h | Potency, µM (series often up to 46.2 µM), inactives show top-dose activity change, negative = growth inhibition, usual class: inhibitors | actives 12% (n = 420,000) | AID 686979, 2013; also: % is scaled to controls: 0 for no effect and ±100 for the full control effect; nearly all actives have a fitted effect of over 55% in size
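Chicken DT40 Tdp1-/- cells stably complemented with human TDP1 were seeded at 400 cells/well in medium containing 20 nM camptothecin, exposed to pin-transferred compounds, and grown at 37 °C for at least 48 hr. Viability was read as ATP luminescence.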
TDP1 block – qHTS Assay for Inhibitors of Tyrosyl-DNA Phosphodiesterase (TDP1); Tyrosyl-DNA phosphodiesterase 1 (Homo sapiens), Q9NUW8; recombinant TDP1, AlphaScreen DNA substrate cleavage; Potency, µM (series often up to 130 µM), without a hit: at the top dose activity change, negative = inhibition, most hits filed as inhibitors; actives 0.28% (n = 350,000); also: % is scaled to controls: 0 for no effect and ±100 for the full control effect; nearly all actives have a fitted effect of over 40% in size
Target sequence (Q9NUW8 whole entry, looked up): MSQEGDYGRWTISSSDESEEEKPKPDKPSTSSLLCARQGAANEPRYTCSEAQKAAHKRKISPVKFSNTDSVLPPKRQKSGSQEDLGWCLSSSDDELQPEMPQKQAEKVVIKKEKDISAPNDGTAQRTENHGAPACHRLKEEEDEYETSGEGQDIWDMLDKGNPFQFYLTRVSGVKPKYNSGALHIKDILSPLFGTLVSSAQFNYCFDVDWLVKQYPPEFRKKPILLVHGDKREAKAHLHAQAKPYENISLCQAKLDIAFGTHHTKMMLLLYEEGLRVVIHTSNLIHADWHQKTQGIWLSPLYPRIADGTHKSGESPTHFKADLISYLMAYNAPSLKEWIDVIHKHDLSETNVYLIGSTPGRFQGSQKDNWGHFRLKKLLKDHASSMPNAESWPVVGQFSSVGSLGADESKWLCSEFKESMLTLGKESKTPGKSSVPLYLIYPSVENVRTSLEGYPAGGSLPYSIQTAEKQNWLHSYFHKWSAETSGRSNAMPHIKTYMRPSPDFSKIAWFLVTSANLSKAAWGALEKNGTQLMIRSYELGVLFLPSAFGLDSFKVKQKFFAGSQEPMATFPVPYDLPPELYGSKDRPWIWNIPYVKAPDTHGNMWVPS
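E. coli-derived human Tdp1, 1 nM final. Cpd preinc 15 min RT; substrate 15 nM final, 5 min RT; AS bead mix 10 ug/ml final, 10 min RT. Signal loss = tyrosine-FITC cleavage. No-enzyme wells = max signal.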
ClpP mod – qHTS Assay for Activators of ClpP; ATP-dependent Clp protease proteolytic subunit (Bacillus subtilis (strain 168)), P80244; purified B. subtilis ClpP, FRET peptide cleavage, 20 min; Potency, µM (series often up to 57.5 µM), without a hit: top-dose activity change, negative = active; actives 1.9% (n = 340,000); AID 651965, 2013; active = well fitted falling curve with a large enough effect; inconclusive = small, poorly fitted or top-dose-only effect; inactive = no such curve, though single readings can be large or run the other way; also: the source files actives as falling curves though it sought activators and does not explain the sign; nearly all actives have a fitted effect of over 65% in size
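FRET quenching reversal measured ClpP activation: 10 microg/mL B. subtilis ClpP at pH 8 with the FRET-FV decapeptide, read at 430 nm after 320 nm excitation. The 20-min minus 0-min signal was scaled between DMSO/no-enzyme wells and ADEP (5.8 microM final).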
DT40 TDP1 no CPT – qHTS for Inhibitors of human tyrosyl-DNA phosphodiesterase 1 (TDP1): qHTS in cells in absence of CPT | DT40 Tdp1-/- hTDP1 cells, no CPT, ATP luminescence, 48 h | Potency, µM (titrated, usually from 46.2 µM), for the others: at the top dose activity change, negative = growth inhibition, actives largely listed as inhibitors | actives 15% (n = 420,000); also: % is scaled to controls: 0 for no effect and ±100 for the full control effect; nearly all actives have a fitted effect of over 55% in size
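Luminescent ATP content (CellTiter-Glo) served as the growth readout. Knockout chicken DT40 cells expressing human TDP1 were exposed to compounds without camptothecin for a minimum 48 hr at 37 °C.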
Starred values were filed as active, the others as inactive; ? = inconclusive; nt = no result shown; [ ] = dose if it differs, or a comment. Unless noted, calls follow the shape of the dose curve; as a rule, active = well fitted curve in the direction sought with a large enough effect; inconclusive = small, poorly fitted or top-dose-only effect, or another doubt; inactive = no such curve, though single readings can be large; an effect the other way counts as inactive or inconclusive. Potency is read from the fitted curve at half-maximal effect.

SMILES	DT40 TDP1 CPT	TDP1 block	ClpP mod	DT40 TDP1 no CPT
COc1ccccc1N(CC(=O)NCCSc1ccccc1)S(=O)(=O)c1ccccc1	?	nt	-2.4%	18.4µM*
COCc1c(C(=O)N2CCCCCC2)cnn1-c1nccc(-c2cccs2)n1	-1.2%	nt	nt	-5.3%
NC(=NCCc1ccccc1)NC(=O)c1cc(Cl)ccc1O	?	nt	nt	18.4µM*
CCc1ccc(CNC(=O)C2CCN(S(=O)(=O)N3CCCCC3)CC2)cc1	?	nt	-1.1%	23.1µM*
Cc1ccc(N2C(=O)CSC2c2cccnc2)c(Cl)c1 (stereo not drawn)	18.4µM*	-1.9%	nt	20.6µM*
O=C(Cn1c(=O)n(Cc2ccc(C(=O)NCc3ccc4c(c3)OCO4)cc2)c(=O)c2ccccc21)Nc1ccccc1F	-11.8%	-1.8%	4.1%	-12.4%
CC(=O)Nc1cccc(NC(=O)COc2ccccc2C)c1	11.6µM*	nt	nt	-69.5%
Cc1nn(-c2ccc(F)cc2F)c2c1-c1nc(N3CCCC3)ncc1CC2	?	9.4%	31.6µM*	?
O=C(Nc1ccccc1Cl)c1cc(C2CCCCN2C(=O)CCCc2ccccc2)on1 (stereo not drawn)	29.1µM*	nt	-7.4%	23.1µM*
Cc1ccc(Cn2c(CCNc3nc(-c4ccc(Cl)c([N+](=O)[O-])c4)cs3)nc3cc(C(=O)NCCCO)ccc32)cc1	10.3µM*	nt	-3.3%	13µM*
Cn1c(OCc2cccnc2)nc2c1c(=O)n(Cc1ccc(F)cc1)c(=O)n2C	20.6µM*	1.4%	1.1%	11.6µM*
COc1ccccc1CNc1nc(Nc2ccc(C)cc2C)c2sccc2n1	14.6µM*	nt	-26.7%	7.31µM*
Cc1ccc(N2CCN(C(=O)C3CCN(S(=O)(=O)c4ccc5c(c4)oc(=O)n5C)CC3)CC2C)cc1 (stereo not drawn)	5.8µM*	3.8%	-9.8%	3.66µM*
CCCN1CCc2c(sc(NC(=O)c3ccc(S(=O)(=O)N(C)c4ccccc4)cc3)c2C(=O)NC)C1	?	6.5%	-2.2%	?
COc1ccc(-c2cc(C(F)(F)F)nc(SCC(=O)NCCc3ccccc3)n2)cc1OC	?	3.2%	4.0%	?
CCOC(=O)C1CCN(c2ncnc3c2cnn3-c2ccccc2)CC1	-15.6%	0.0%	-2.4%	1.7%
O=C(Nc1ccc(F)cc1)[C@@H](c1ccccc1)N1Cc2ccccc2C1=O	-3.6%	4.6%	-0.5%	-21.3%
O=C(/C=C/c1ccc(Cl)cc1)c1ccc([N+](=O)[O-])o1	1.03µM*	0.1%	-0.4%	0.651µM*
COc1ccc(NS(=O)(=O)c2cccs2)cc1S(=O)(=O)N1CCOCC1	12.8%	10.1%	nt	-4.4%
CN(Cc1c(F)cccc1Cl)C(=O)c1cccc(S(=O)(=O)NCc2ccccc2)c1	23.1µM*	-3.4%	0.8%	18.4µM*
COc1ccc(-n2ccn(Cc3ccccc3C)c(=O)c2=O)cc1	1.0%	0.0%	0.9%	-0.4%
COc1cc(-c2cc(NC(C)=O)c3ncc(-c4ccc(C(C)=O)cc4)n3c2)cc(OC)c1OC	29.1µM*	nt	?	?
COc1ccc(NC(=O)Cc2ccc(Cl)cc2)cc1NC(=O)c1ccco1	-28.6%	1.8%	54.0%	?
COc1cccc(NC(=O)C2CCN(S(=O)(=O)c3c(C)noc3C)CC2)c1	12.9%	-4.3%[12.3 µM]	1.6%	-14.4%
COc1ccc(Nc2ncnc3sc(-c4ccccc4)cc23)cc1OC	?	6.8%	?	?
SMILES	DT40 TDP1 CPT	TDP1 block	ClpP mod	DT40 TDP1 no CPT
COc1ccc(OCC(=O)Nc2ncc3c(n2)CC(C)(C)CC3=O)cc1	1.2%	4.8%	1.4%	-6.2%
CCN(CC)c1nc2ccccc2c(N)c1-c1ccccc1	13µM*	-3.8%	-12.1%	20.6µM*
CCOC(=O)[C@]12CCCC=C1N(Cc1ccc3c(c1)OCO3)C(=O)[C@H](CC(=O)NCCC(C)C)C2	?	nt	-1.2%	?
COc1cccc(CCNC(=O)CCc2nnc(-c3ccc4c(c3)OCO4)o2)c1	-16.0%	3.2%	-17.0%	-18.4%
O=C(c1cnn2c1NC(c1ccco1)CC2C(F)(F)F)N1CCN(c2cccc(Cl)c2)CC1 (stereo not drawn)	16.4µM*	7.9%	1.4%	8.2µM*
CCc1ccc(CN2CCc3nc(Nc4ccc5c(c4)OCCO5)ncc3C2)cc1	?	11.2%	-4.3%	23.1µM*
Cc1ccccc1Cn1c(SCc2ccc(C(=O)NC3CCCCC3)cc2)nc2ccncc21	23.1µM*	3.9%	-7.9%	?
COc1ccc(S(=O)(=O)NCC2CCCO2)cc1NC(=O)c1ccccc1F (stereo not drawn)	-0.2%	-0.5%	nt	-3.7%
O=S(=O)(c1cccc(C(F)(F)F)c1)n1c(/C=C/c2ccccc2)nc2ccccc21	8.2µM*	-5.2%	4.8%	10.3µM*
COc1ccc(-n2cc(CN[C@H]3CCCCNC3=O)c(-c3cccc(F)c3)n2)cc1	5.8µM*	nt	3.4%	5.8µM*
CCOc1ccc(NC(=O)CC2C(=O)N(c3ccccc3)C(=O)N2Cc2ccccn2)cc1 (stereo not drawn)	-22.2%	3.9%	-2.5%	-27.3%
CCOC(=O)[C@]12CCC=C1N(Cc1ccc3c(c1)OCO3)C(=O)[C@H](CC(=O)NCCCOC)C2	-9.6%	nt	-1.1%	-26.6%
COC(=O)c1c(C(=O)OC)c(-c2ccc(Cl)c(Cl)c2)n2c1CCC2	20.6µM*	5.7%	?	?
Cc1ccc(C)c(NC2=NC3(CCCCC3)N=C(N)N2)c1	-11.1%	-0.2%	-1.7%	-20.0%
CCOc1ccc(-c2nc(CCl)cs2)cc1OC	10.3µM*	5.1%	0.6%	13µM*
O=S1(=O)CCN(CCCCc2ccccc2)CC1	-8.8%	nt	0.6%	-27.3%
Cc1ccc(-c2nn3c(C)nnc3c3ccccc23)cc1S(=O)(=O)N(C)CCO	?	3.5%	-14.8%	?
O=C(NCc1ccc(F)cc1)N1[C@H]2CC[C@@H]1C=C(c1ccc(F)cc1OCc1ccccc1)C2	?	nt	-2.6%	7.31µM*
CCc1ccc(CNC(=O)C(CC)n2ccc3cc(S(=O)(=O)N4CCCCC4)ccc32)cc1 (stereo not drawn)	?	5.6%	-3.7%	23.1µM*
Oc1ccc(CNc2ccccn2)c2cccnc12	nt	3.3%	nt	nt
CC1CCC2(CC1)NC(=O)N(Cc1cccc(C(F)(F)F)c1)C2=O (stereo not drawn)	18.4µM*	0.0%	nt	?
CCCNC(=O)[C@@H]1CCCN1C(=O)[C@@H]1Cc2ccccc2CN1	10.3%	nt	-1.8%	?
Cc1cnn(C(=S)NCCc2ccccc2)c1	?	2.3%	0.6%	?
COc1cccc(Oc2nc(-c3ccccc3O)nc3ccccc23)c1	-7.5%	nt	0.5%	-0.8%
CC(C)c1ccc(NC(=O)CCn2c(=O)c3cccn3c3ccccc32)cc1	20.6µM*	5.2%	-9.1%	14.6µM*
O=C(NCCc1c[nH]c2ccccc12)C1CCC(=O)N(CCc2cccc(F)c2)C1 (stereo not drawn)	?	nt	nt	8.2µM*

Assay outcomes (PubChem)
